# From PubChem BioAssay
# Where “and” joins values, the source holds several entries; their conditions need not be identical. Equal values may be shown once. Calls of active or inactive are those of the source.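 The calls were made as follows, unless noted: active = compounds that lower viability of the colon cancer cells in the luminescence readout, with no numeric limit stated; inactive = the rest.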
# Legend:
# [1] = stimulators of nuclear beta-catenin in C2C12, primary screen, imaging, WNT3A-conditioned medium, mouse C2C12, NPC library (AID 1117326; in the data active = nuclear beta-catenin stimulation mostly above about 4.2%, no sharp cut-off; inactive = mostly below about 10%); conditions: stronger effect = higher value
# [2] = stimulators of insulin release from INS-1E, primary screen, cell-based, 5 mM glucose, NPC library (AID 1117329;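 active = compound raises insulin release from rat beta cells at 5 mM glucose, no numeric limit stated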); conditions: rat INS-1E insulin secretion, at 10 µM, stronger effect = higher value
# [3] = growth inhibition of GSK3B-pretreated HCT116 cells – cell-based, CellTiter-Glo, 0.2 to 20 µM (AID 1117336;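 active = compounds lowering colon cancer cell viability after pretreatment blocking the GSK3B kinase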); conditions: HCT116 viability after GSK3B inhibitor, at 20 µM, stronger effect = higher value
# [4] = inhibition of endothelial tube formation, primary screen, imaging, VEGF stimulated, CD31 staining, tube area, NPC library (AID 1117340;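 active = compound that reduces growth-factor-driven endothelial tube area in a mixed cell culture, no cutoff stated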); conditions: VEGF-stimulated ADSC/ECFC co-culture, at 10 µM, stronger effect = higher value
# [5] = glucagon-like peptide 1 release enhancers, primary assay, NCI-H716 cell line, NPC library (AID 1117341;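 active = compound raises GLP1 secretion from the human gut endocrine cells, with no numeric limit stated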); conditions: NCI-H716 cells, at 10 µM, stronger effect = higher value
# [6] = HCT116 colon cancer cell growth inhibition, primary screen, CellTiter-Glo luminescence, NPC library (AID 1117342;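 active = compounds that lower survival of HCT116 colon cancer cells in the luminescence readout, no numeric limit stated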); conditions: at 20 µM (top of the series)
# [7] = CellTiter-Glo luminescent readout of SW480 viability loss, NPC library primary (AID 1117343); conditions: CellTiter-Glo luminescence; at 20 µM (top of the series) unless noted
# [8] = decreased DLD-1 cellular survival, CellTiter-Glo luminescent readout, NPC compound collection, primary HTS (AID 1117346;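 active = compounds that lower survival of DLD-1 colon cancer cells in the luminescence readout, no cutoff given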); conditions: DLD-1 viability, CellTiter-Glo luminescence; at 20 µM (top of the series)
# [9] = differential killing of epithelial or mesenchymal cells, primary screen, imaging, PC-3E GFP, TEM4-18 mCherry, co-culture (AID 1345086;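 active = compounds killing one labelled cell type while sparing the other, by normalised counts and ratio limits, not self-fluorescent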;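 as to all read-outs here: cells exposed to compound for 72 h before imaging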;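 as to red/green cell ratio (normalised): normalised mesenchymal count divided by normalised epithelial count so high means epithelial killing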); conditions: imaging cell counts, at 1 µM; for red/green cell ratio (normalised): actives lie on both sides, counts scaled to control wells, 1 = unselective
# [10] = sensitizers of A549 cells to miR-34 induction, primary screen, imaging, A549 dox-inducible miR-34, nuclei and caspase counts (AID 1347080;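 active = compounds whose cell count with miR-34 switched on is under 0.7 times the count with it off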); conditions: A549 miR-34 inducible, Hoechst nuclei count, 48 h
# [11] = target: NAD(+) hydrolase SARM1 (Homo sapiens) (UniProt Q6SZW1); test: SARM1 TIR NADase inhibitors, cell lysate, NAD-Glo luminescence (AID 1508614;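 active = compound whose remaining NAD level is above about 45 nM, limit read from the data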;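 also: higher remaining NAD means stronger inhibition of SARM1 NADase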); conditions: SAM-TIR HEK293T lysate NADase, at 1 µM, stronger effect = higher value
# [12] = liver-stage malaria parasite growth inhibition, primary screen, cell-based, HepG2, luciferase luminescence, HepG2 viability (AID 624349; in the data active = parasite load remaining mostly below about 12%, no sharp cut-off; inactive = mostly above about 10%;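 also: 100% = mean of DMSO negative control wells on the same plate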); conditions: P. berghei liver stage in HepG2, luciferase luminescence, concentration not given here; parasite load remaining: stronger effect = lower value; viability: measured here: HepG2 viability without parasites
# [13] = measured here: epithelial PC-3E GFP cell survival
# [14] = measured here: mesenchymal TEM4-18 mCherry cell survival
# [15] = stronger effect = lower value, cell number ratio, induced over uninduced
# [16] = measured here: relative caspase fold change +Dox/-Dox
# [17] = measured here: total cells with miR-34 induction, stronger effect = lower value
# [18] = measured here: total cells without miR-34 induction
# Chain of NAD(+) hydrolase SARM1 (Homo sapiens) (Q6SZW1 whole entry, looked up): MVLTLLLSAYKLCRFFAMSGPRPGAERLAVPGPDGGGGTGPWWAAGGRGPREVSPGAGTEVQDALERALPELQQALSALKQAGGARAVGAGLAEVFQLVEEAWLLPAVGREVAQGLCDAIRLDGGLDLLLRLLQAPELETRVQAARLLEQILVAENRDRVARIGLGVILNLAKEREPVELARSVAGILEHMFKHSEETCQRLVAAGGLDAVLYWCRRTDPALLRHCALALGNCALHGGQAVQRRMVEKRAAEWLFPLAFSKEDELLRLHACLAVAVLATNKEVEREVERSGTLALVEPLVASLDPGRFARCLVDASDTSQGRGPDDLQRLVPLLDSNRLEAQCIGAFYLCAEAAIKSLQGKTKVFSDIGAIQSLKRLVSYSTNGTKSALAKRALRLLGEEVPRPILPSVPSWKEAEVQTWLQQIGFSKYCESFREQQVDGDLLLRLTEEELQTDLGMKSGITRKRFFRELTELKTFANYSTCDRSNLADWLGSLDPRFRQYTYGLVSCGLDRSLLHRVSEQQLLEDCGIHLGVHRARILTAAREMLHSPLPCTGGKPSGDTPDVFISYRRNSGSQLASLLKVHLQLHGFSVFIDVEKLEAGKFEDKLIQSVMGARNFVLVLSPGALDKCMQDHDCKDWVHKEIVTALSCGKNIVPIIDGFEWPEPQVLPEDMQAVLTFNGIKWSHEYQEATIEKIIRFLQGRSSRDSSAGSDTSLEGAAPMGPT
Compound,nuclear beta-catenin stimulation ([1]; at 10 µM),"nuclear beta-catenin stimulation ([1]; stimulation, at 2 µM)",insulin secretion stimulation [2],viability decrease [3],tube area decrease [4],GLP1 secretion stimulation [5],inhibition of viability [6],viability decrease (inhibition) [7],viability decrease (inhibition) [8],red/green cell ratio (normalised) [9],"normalised cell number [9, 13]","normalised cell number [9, 14]","fold change [10, 15]","fold change [10, 16]","cell count [10, 17]","cell count [10, 18]",remaining NAD [11],parasite load remaining [12],viability [12]
CC(C)COC(=O)c1ccc(N)cc1,0.2% (inactive),0.4%,-1.9% (inactive),-5.95% (inactive),0.5% (inactive),0.9% (inactive),6.2% (inactive),61.3% (active),12.5% (inactive),1.09 (inactive),0.86,0.93,0.964 (inactive),0.986,8750,9080,10 nM (inactive),,
CCN(CC)CCOc1ccc2c(c1)C(=O)c1cc(OCCN(CC)CC)ccc1-2,8.6% (inactive),0.3%,3.7% (inactive),-16.4% (inactive),13% (inactive),3.6% (inactive),52.8% (active),95.3% (active),38.8% (inactive),1.18 (inactive),0.79,0.93,0.841 (inactive),3.57,9990,11900,10 nM (inactive),151% (inactive) and 24.6% (inactive),84.5% and 89%
O=C(O)CN(CC(=O)O)Cc1cc2c(-c3ccccc3C(=O)O)c3cc(CN(CC(=O)O)CC(=O)O)c(=O)cc-3oc2cc1O,-1.1% (inactive),-0.6%,-0.4% (inactive),38.8% (inactive),19.9% (inactive),0.8% (inactive),22.3% (inactive),25.8% (inactive),14.8% (inactive),0.97 (inactive),1.53,1.49,,,,,,107% (inactive),73.2%
NCCNCCNCCN,0.6% (inactive),0.7%,0.4% (inactive),0.25% (inactive),-7.4% (inactive),-0.1% (inactive),4.7% (inactive),-40.9% (inactive),3.2% (inactive),0.86 (inactive),1.02,0.88,0.908 (inactive),4.46,11700,12900,10 nM (inactive),41.3% (inactive),163%
CCCCCCCCCCOc1cc2c(=O)c(C(=O)OCC)c[nH]c2cc1OCC,-2.3% (inactive),-0.1%,-0.4% (inactive),-29.2% (inactive),-2% (inactive),1.3% (inactive),-5.6% (inactive),-212% (inactive),-42% (inactive),1 (inactive),0.98,0.98,0.938 (inactive),1.91,11200,11900,10 nM (inactive),0.015% (active),101%
